# US20060069055, “Delivery of polynucleotides” (published 2006)
# Biological target: NF-kB p65/p50 heterodimer (Homo sapiens, UniProt Q04206;P19838 Q04206:1-551,P19838:1-433)
# Test: EMSA; competition against labelled probe 113/114
# Details: protein: extract; tags: nuclear extract of LPS-stimulated THP-1 cells; dsDNA, one strand shown; PS at the 4 most 3' linkages of both strands
# From the text: The EMSA assay was employed to characterize oligonucleotide decoys for the NF-κB transcription factor. […] Using the above modified oligonucleotides to compete for binding for the above-mentioned NF-κB family members, it was possible to compare the binding affinity of these oligonucleotides against the high affinity radiolabeled probe and each other. This assay has also enabled the design of a decoy which selectively binds particular members of the NF-κB family. By using increasing concentrations of various oligonucleotides, it was observed that, by deleting or changing targeted residues in the binding site, it was possible to specifically decrease the binding of the decoy molecule to p50/p50 homodimers, while retaining the affinity for p65/p50 and cRel/p50 heterodimers.
# The NF-κB gel shift assays (EMSA) were performed as follows. A double-stranded oligonucleotide containing a consensus NF-κB binding site (5′ […].GGC 3′) (SEQ ID NO: 26) was end-labeled with γ³²P-ATP using T4 Polynucleotide Kinase (Promega). […] The dried gels were imaged and quantitated using a Typhoon 8600 Phosphorlmager (Amersham) and ImageQuant software. […]
# Sequence of NF-kB p65/p50 heterodimer (Q04206 whole entry, chain 1 of 2): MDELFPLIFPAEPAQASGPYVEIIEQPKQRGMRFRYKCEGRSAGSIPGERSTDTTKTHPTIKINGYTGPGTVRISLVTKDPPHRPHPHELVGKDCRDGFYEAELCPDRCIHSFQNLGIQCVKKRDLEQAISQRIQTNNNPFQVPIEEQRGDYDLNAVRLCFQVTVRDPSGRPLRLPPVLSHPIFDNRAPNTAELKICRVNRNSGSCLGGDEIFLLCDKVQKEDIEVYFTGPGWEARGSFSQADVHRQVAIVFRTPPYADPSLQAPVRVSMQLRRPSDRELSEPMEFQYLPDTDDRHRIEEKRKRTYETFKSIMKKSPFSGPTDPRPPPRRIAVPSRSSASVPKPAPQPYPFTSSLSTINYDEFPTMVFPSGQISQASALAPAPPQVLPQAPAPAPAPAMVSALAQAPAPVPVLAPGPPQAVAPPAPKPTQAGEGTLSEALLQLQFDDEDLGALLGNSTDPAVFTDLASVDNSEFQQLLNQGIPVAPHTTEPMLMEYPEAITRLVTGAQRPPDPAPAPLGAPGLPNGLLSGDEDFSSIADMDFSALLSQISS
# Sequence of NF-kB p65/p50 heterodimer (P19838 1-433, chain 2 of 2): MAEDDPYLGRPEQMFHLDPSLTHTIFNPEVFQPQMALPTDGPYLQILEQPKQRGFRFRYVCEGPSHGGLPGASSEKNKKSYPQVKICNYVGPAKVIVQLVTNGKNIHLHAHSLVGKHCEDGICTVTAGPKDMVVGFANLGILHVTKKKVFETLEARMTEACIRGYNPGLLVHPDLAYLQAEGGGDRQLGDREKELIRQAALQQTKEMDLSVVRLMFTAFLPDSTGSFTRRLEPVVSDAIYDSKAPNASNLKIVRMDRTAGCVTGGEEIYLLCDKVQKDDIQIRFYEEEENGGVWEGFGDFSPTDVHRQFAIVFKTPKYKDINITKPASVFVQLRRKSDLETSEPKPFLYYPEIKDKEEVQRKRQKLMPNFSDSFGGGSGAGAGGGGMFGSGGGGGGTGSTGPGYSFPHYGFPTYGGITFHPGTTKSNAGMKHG
sequence,measurement,value
AGTTGAGGACTTTCCAGGC,IC50,85 fold molar excess
